Consider 24 compounds from PubChem BioAssay.

Unmarked numbers belong to inactive results. Calls of active or inactive are those of the source. Cut-off read from the data, not from the text of the source, unless noted: active = inhibition above about 33%; inactive = the rest.

As a reminder, the inhibition is the drop in the measured response relative to a control, in per cent.

The nature of experiment [1]: StAR promoter reporter inhibitors, counter-screen for LRH-1 inverse agonist project, cell-based, luminescence, high throughput (AID 651611; in the data active = inhibition above about 28%). As to conditions: StAR promoter luciferase reporter counterscreen, at 3.6 µM, stronger effect = higher value. Background: The purpose of a counterscreen is to sort out artefacts and off-target activity.
The target in experiment [2] is Nuclear receptor subfamily 5 group A member 2 (Homo sapiens) (UniProt O00482). Kind of experiment: NR5A2 activity suppression in reporter cells – cell-based, luminescence, confirmation (AID 651613; in the data active = inhibition above about 42%;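 note: HEK293T cells co-transfected with LRH-1 and StAR promoter luciferase reporter; 0% = vehicle wells and 100% = parental cells lacking receptor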). The settings on record: cell-based LRH-1 luciferase reporter, inverse agonism; at 3.6 µM; stronger effect = higher value.
Chain of Nuclear receptor subfamily 5 group A member 2 (Homo sapiens) (O00482 whole entry, looked up): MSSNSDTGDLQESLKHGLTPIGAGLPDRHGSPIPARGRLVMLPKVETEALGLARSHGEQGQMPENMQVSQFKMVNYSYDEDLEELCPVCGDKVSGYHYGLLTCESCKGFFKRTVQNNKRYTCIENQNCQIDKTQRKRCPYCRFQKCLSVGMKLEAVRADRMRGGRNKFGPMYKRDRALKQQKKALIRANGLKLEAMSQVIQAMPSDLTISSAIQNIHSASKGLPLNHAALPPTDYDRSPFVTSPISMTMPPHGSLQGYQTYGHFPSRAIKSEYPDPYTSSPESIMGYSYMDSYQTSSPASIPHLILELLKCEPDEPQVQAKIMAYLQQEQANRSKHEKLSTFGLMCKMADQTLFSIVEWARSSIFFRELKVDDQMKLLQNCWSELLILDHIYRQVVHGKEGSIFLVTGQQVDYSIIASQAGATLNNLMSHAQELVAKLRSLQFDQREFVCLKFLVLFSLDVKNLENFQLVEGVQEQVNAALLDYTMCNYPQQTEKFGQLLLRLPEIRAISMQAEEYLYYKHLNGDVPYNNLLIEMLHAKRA
Experiment [3] concerns the target Steroidogenic factor 1 (Homo sapiens) (UniProt Q13285). Kind of experiment: inverse agonism at SF1 nuclear receptor – cell-based, luminescence, high throughput, counter-screen for LRH-1 inverse agonist project (AID 651614; in the data active = inhibition above about 44%;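 note: cells cotransfected with StAR promoter reporter and SF1 expression vector; 0% = vehicle on cells with receptor and 100% = vehicle on cells lacking receptor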). As to conditions: cell-based SF1 luciferase reporter, at 3.6 µM, stronger effect = higher value.
Experiment [4] in a line: compounds suppressing VP16-driven luciferase signal – cell-based, luminescence, high throughput, counter-screen for LRH-1 inverse agonist project (AID 651615). As to conditions: Gal4-VP16 luciferase reporter cells, at 3.6 µM, stronger effect = higher value.

Chain of Steroidogenic factor 1 (Homo sapiens) (Q13285 whole entry, looked up, the tested form may be a part): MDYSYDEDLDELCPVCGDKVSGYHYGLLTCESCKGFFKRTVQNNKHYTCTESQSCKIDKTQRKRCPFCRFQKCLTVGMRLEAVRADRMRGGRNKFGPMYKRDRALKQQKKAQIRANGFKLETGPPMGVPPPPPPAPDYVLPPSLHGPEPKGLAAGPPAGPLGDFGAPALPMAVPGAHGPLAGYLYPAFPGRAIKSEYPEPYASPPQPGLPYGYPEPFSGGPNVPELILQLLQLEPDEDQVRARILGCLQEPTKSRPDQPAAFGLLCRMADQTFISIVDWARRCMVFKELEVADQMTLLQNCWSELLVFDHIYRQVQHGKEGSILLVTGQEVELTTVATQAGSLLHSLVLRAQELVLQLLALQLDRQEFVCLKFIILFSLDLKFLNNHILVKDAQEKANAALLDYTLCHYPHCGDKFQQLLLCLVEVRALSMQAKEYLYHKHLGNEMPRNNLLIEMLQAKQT

As for `O=C(Cc1ccc(S(=O)(=O)N2CCCC2)s1)Nc1cccc([N+](=O)[O-])c1`, the inhibition in experiment [1] was 7.13%; in experiment [2], 51.3% (active); in experiment [3], 46.5% (active); in experiment [4], 1.81%.
For `Cc1ccc(SCc2ccc(C(=O)NCc3ccncc3)cc2)cc1` the same measures were -0.78%, 55.9% (active), 53.1% (active) and -0.6%.
For `CC(=O)N1CCc2c(sc(NC(=O)CCS(=O)(=O)c3ccccc3)c2C#N)C1` the same measures were -5.27%, 60.1% (active), 55.1% (active) and -11%.
For `NC(=S)N/N=C/c1ccc([N+](=O)[O-])cc1` the same measures were 6.27%, 42.7% (active), 39.8% and -3.22%.
On to `O=C(Cn1nnc2ccccc2c1=O)Nc1ccc2c(c1)CCC2`, for which the inhibition in experiment [1] was -34.8%; in experiment [2] it was 20.8%; in experiment [3], 25.6%; in experiment [4], 0.93%.
For `CC(=O)Nc1ccc(NC(=O)COC(=O)c2cc(S(=O)(=O)N3CCCC3)ccc2O)cc1` the same measures were 21%, 58.9% (active), 61.4% (active) and -14.8%.
For `C#CCN(C[C@@H]1[C@@H](OC(=O)NCC2CCCCC2)[C@@H](OC(=O)NCC2CCCCC2)Cn2c(=O)ccc(=O)n21)S(=O)(=O)c1ccc(C)cc1` the same measures were 38.3% (active), 62.4% (active), 74.5% (active) and 70.8% (active).
For `Clc1ccc(Cn2ncc3c(NCc4ccccc4)ncnc32)cc1` the same measures were 43.3% (active), 59.4% (active), 51.4% (active) and 14.4%.
As for `O=C(Nc1c(F)cccc1F)c1cnc(N2CCN(c3ccccn3)CC2)c2ccccc12`, the inhibition is 41.4% (active) in experiment [1], 41% in experiment [2], 35.2% in experiment [3] and 17.4% in experiment [4].
For `O=C(Nc1nc(-c2cccs2)cs1)c1ccc([N+](=O)[O-])o1` the same measures were -1.18%, 51.9% (active), 62.9% (active) and -34.9%.
As for `COc1ccc(CCNC(=O)CSc2nc3[nH]c(=O)cc(O)c3s2)cc1`, the inhibition in experiment [1] was 17.6%; in experiment [2] it was 60.7% (active); in experiment [3], 51.7% (active); in experiment [4], -3.78%.
For `Cc1c(C(C)C)c(=O)n(-c2ccc(S(=O)(=O)NC3CCCCC3)cc2)n1C` the same measures were 23.7%, 60.6% (active), 62.1% (active) and 47.9% (active).
For `COc1ccccc1N1CCN(C(=O)C2c3ccccc3Oc3ccccc32)CC1` the same measures were 34.4% (active), 26%, 33.4% and 39.4% (active).
For `CCc1ccccc1NC(=O)CSc1nc2n[nH]c(C)c2c(=N)n1-c1cccc(OC)c1` the same measures were 16.7%, 38.2%, 19.4% and -17.4%.
For `O=C(NCc1ccco1)c1ccc([N+](=O)[O-])o1`, the inhibition in experiment [1] was 7.6%; in experiment [2] it was 60.5% (active); in experiment [3], 59.6% (active); in experiment [4], -13.8%.
Turning to `O=C1C=C(N2CCCCCC2)C2(CCCCC2)O1`, the inhibition in experiment [1] is 4.6%; in experiment [2] it was 58.5% (active); in experiment [3] it was 55% (active); in experiment [4], -9.31%.
For `Cc1csc(=O)n1CCC(=O)OCC(=O)Nc1ccc(N2CCOCC2)cc1` the same measures were -7.54%, 54.1% (active), 44.2% (active) and -3.02%.
For `O=C(c1ccoc1)N1CCN(c2cc(-c3ccco3)nc3cc(-c4ccccc4)nn23)CC1` the same measures were 46.1% (active), 50.1% (active), 48% (active) and 19.7%.
For `Cc1cc([N+](=O)[O-])ccc1NC(=O)CSc1nnc(C)n1C` the same measures were -1.6%, 60.6% (active), 47.1% (active) and -3.16%.
Turning to `O=[N+]([O-])c1ccc(Sc2nnnn2-c2ccccc2)c(Cl)c1`, the inhibition in experiment [1] is 5.41%; in experiment [2], 25.6%; in experiment [3] it was 37.7%; in experiment [4], -13%.
For the compound `O=C(CSc1ncccc1-c1nc2ccccc2[nH]1)Nc1ccc2c(c1)OCCO2`, the inhibition in experiment [1] was -8.79%; in experiment [2], -2.1%; in experiment [3] it was 5.63%; in experiment [4], -15.5%.
For `Nc1ccccc1Nc1ccncc1[N+](=O)[O-]` the same measures were 0.62%, 55.8% (active), 63.3% (active) and -1.54%.
For `CCc1ccc(N2C=C(C(=O)OC)C(c3ccc(OC)cc3)C(C#N)=C2N)cc1` (stereo unspecified) the same measures were 48.9% (active), 25.1%, 45.3% (active) and 24.5%.
For `CC(=O)N1CCc2c(sc(NC(=O)CCS(=O)(=O)c3ccc(C)cc3)c2C#N)C1` the same measures were 11.7%, 52.5% (active), 43.6% (active) and -1.4%.
